# Source: PubChem BioAssay AID504648 (National Center for Advancing Translational Sciences (NCATS), 2011)
# The campaign covered roughly 390,000 compounds. About 610 (0.16%) were called active. A call without a number means that no potency is given here. Not shown: some 4% with an inconclusive outcome. This is one part of a sample in which actives are shown more often than they occur. The call rests on the fitted dose curve; in most records, active means well fitted inhibition curve with a large enough effect; inconclusive means small, poorly fitted or top-dose-only effect, or effect the other way, or another doubt; inactive means no such curve, though single readings can be large or run the other way.
# Assay: Nrf2 qHTS screen for inhibitors: counterscreen for cytotoxicity
# Details: A549 ARE-Fluc cells, CellTiter-Fluor viability, 18-24 h; series mostly up to 46 µM
# Method in brief: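 A549 ARE-Fluc cells in 5% FBS OPTI-MEM, 5000 cells/well, rested 2 h then exposed to compounds in concentration-response for 18-24 h at 37 °C. Viability by CellTiter-Fluor fluorescence (Ex 405/Em 525) after 30 min; luciferase luminescence (BugLite, 15 min, RT) read afterwards.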
# Potency means the concentration at half of the fitted maximal effect.
row,Compound,Potency
1,CCN1CCN(CCCNC(=O)c2ccc3c(c2)sc2nc(-c4ccc(OC)cc4)cn23)CC1,inactive
2,O=C(CNC(=O)c1ccc(Cl)cc1Cl)OC(C(=O)Nc1cc(C(F)(F)F)ccc1Cl)c1ccccc1 (configuration not stated),inactive
3,COc1ccc(C(=O)NC(=S)N2CCNC(=O)C2CC(=O)OC(C)C)cc1 (configuration not stated),inactive
4,CCOc1ccc(NC(=O)CSc2nnc3c(n2)[nH]c2ccc(S(=O)(=O)N4CCOCC4)cc23)cc1,inactive
5,CC(=O)Nc1ccc(C(=O)Nc2cccc(S(=O)(=O)NC3=NCCC3)c2)cc1,inactive
6,Cc1ccc(OCCSc2nc(-c3cccs3)nc3cc(=O)[nH]n23)cc1Cl,inactive
7,Oc1ccc(Br)cc1C1C=C(c2ccc3c(c2)OCO3)NC(c2ccc(Cl)cc2)N1 (configuration not stated),inactive
8,COc1cccc(C(=O)NC2CCN(C#N)CC2)c1,inactive
9,O=C(NCC1CC1)C1(C(F)(F)F)C/C(=C\CCO)CCCO1 (configuration not stated),inactive
10,COc1ccc2c(Sc3ccc(C)cc3)c(C(=O)NC(C)c3ccccc3)[nH]c2c1 (configuration not stated),inactive
11,Cc1cc(NS(=O)(=O)c2ccc3oc(=O)c4ncn(C)c4c3c2)ccc1Br,inactive
12,COc1cc(NS(=O)(=O)c2ccc3c(c2)OCC(C(=O)N2CCCC2)O3)cc(OC)c1 (configuration not stated),inactive
13,Cc1ccc(/C=C2/SC(=S)N(CCC(=O)NCCCN3CCOCC3)C2=O)cc1,14.6 µM (active)
14,O=C1C(F)N([S+](=O)([O-])c2ccc3c(c2)OCCO3)CCN1[S+](=O)([O-])c1c(F)cccc1F (configuration not stated),inactive
15,O=C(Nc1nc2ccc([N+](=O)[O-])cc2s1)c1ccc(S(=O)(=O)N2CCCc3ccccc32)cc1,9.2 µM (active)
16,CCOC(=O)CNC(=O)c1cc2c(=O)n3cccc(C)c3nc2s1,inactive
17,CNC(=O)CN1C(=O)c2cccnc2Sc2ccccc21,inactive
18,COc1ccc2c(c1OC)C(=O)OC2Nc1nc(-c2ccccc2)cs1 (configuration not stated),20.6 µM (active)
19,CC(=O)N1CCCc2ccc(NS(=O)(=O)c3ccc(F)cc3F)cc21,inactive

row,Compound,Potency
1,CCN(CC)c1nc(C#N)nc(OC)n1,inactive
2,COC(=O)CCc1ccccc1S(=O)(=O)N(CCC(=O)OC)Cc1ccccc1,inactive
3,CCCN1CCC(=O)N(C(CSc2ccc(OC)cc2)Cc2ccccc2)CC1 (configuration not stated),inactive
4,CSc1ncc(Cl)c(C(=O)Nc2ccc(S(=O)(=O)N3CCCC(C)C3)cc2)n1 (configuration not stated),inactive
5,CCOc1ccc(NC(=O)C(CC(C)C)N2Cc3ccccc3C2=O)cc1 (configuration not stated),inactive
6,Cc1cc(C)n2ncc(C(=O)N3CCCC3)c2n1,inactive
7,COc1ccc(C2Nc3cccc(OC)c3C(=O)N2Cc2ccccc2)cc1COc1ccc(NC(C)=O)cc1 (configuration not stated),inactive
8,Cc1ccc(CNc2ncnc3cc(-c4ccc5c(c4)OCO5)ccc23)o1,inactive
9,Cc1ccc(C)c(N2CCN(C(=O)Cn3nc(C)c4sc5ccccc5c4c3=O)CC2)c1,inactive
10,Cc1ccc(NC(=O)c2cc(S(=O)(=O)NCCC3=CCCCC3)ccc2F)cc1C,inactive
11,CC(C)c1ccc(/C=C/C(=O)NCCCN2CCOCC2)cc1,inactive
12,CC1(C)CCc2cc(S(=O)(=O)N3CCN(c4nc(-c5cccs5)nc5ccccc45)CC3)ccc2O1,inactive
13,CN=C1C=C/C(=N/N=c2\ccn(O)cc2C)C=C1C,16.4 µM (active)
14,O=C(c1ccco1)N(Cc1cccs1)c1ccc(O)cc1,inactive
15,Cc1ccc(NC(=S)N2CCN(c3ncccn3)CC2)cc1C,inactive
16,COc1ccc(-c2ccc(C3C4C=CCCC4(C)C(=O)N3Cc3ccccc3)c(F)c2)cc1OC (configuration not stated),inactive
17,COc1cc(Cl)c(C)cc1NC(=O)CCc1nc2cccnc2n1Cc1cccs1,inactive
18,CCOc1cc(C2C(C(=O)Nc3ccc(OC)cc3)=C(C)Nc3nc(SC)nn32)ccc1O (configuration not stated),inactive
